Our source for the Potency and activity (max response) values is PubChem BioAssay (NCATS).

Assay [1] in a line: Viability qHTS for spleen associated tyrosine kinase inhibitor (SYKi) naive MV4-11 cells (AID 1963823). Note: nearly all actives have a fitted effect of over 40% in size. Conditions: MV4-11 AML viability, CellTiter-Glo luminescence, 72 h; series mostly up to 45 µM. In outline:
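Cells: MV4-11, SYK inhibitor naive, 500 per well. Treatment: library compounds, 72 hr, 37 C, 5% CO2. Read-out: CellTiter-Glo luminescence after 10 min RT.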

Assay [2] can be described thus: Viability qHTS for spleen associated tyrosine kinase inhibitor (SYKi) drug resistant MV4-11 cells (AID 1963824). Note: nearly all actives have a fitted effect of over 35% in size. Conditions: SYKi-resistant MV4-11 viability, CellTiter-Glo, 72 h; series mostly up to 45 µM. The essentials: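 SYK inhibitor-resistant MV4-11 AML cells, 500 per well, added to predispensed compounds and incubated 72 hr at 37 C, 5% CO2. Viability measured by CellTiter-Glo luminescence after 10 min at room temperature.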

Assay [3] can be described thus: Cellular viability qHTS for adrenocortical cancer (ACC) cell line SW-13 (AID 1963989).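 For activity (max response): cells grown in serum-free medium with ITS supplement; % is set by controls: 0 for no effect and ±100 for the full control effect.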 Note: nearly all actives have a fitted effect of over 65% in size. Conditions: SW-13 ACC cells viability, CellTiter-Glo, 48 h; activity (max response): stronger effect = lower value. In outline: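 48 h treatment, SW-13 in ITS/DMEM serum-free; doses up to 46 uM; readout CellTiter-Glo luminescence; curve fit four-parameter logistic.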
Assay [4] can be described thus: Cellular viability qHTS for adrenocortical cancer (ACC) cell line NCI-H295R (AID 1963990). Note: nearly all actives have a fitted effect of over 60% in size. Conditions: CellTiter-Glo ATP luminescence, 48 h; series mostly up to 46.1 µM. In outline:
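Compound titrations (up to 46 uM final) are applied to NCI-H295R cultures for 48 h at 37C. Viable cell number is estimated by CellTiter-Glo signal, normalised to DMSO and doxorubicin controls.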

Several values for one entry are separate records, joined by “and”; a condition that tells them apart may be missing. Equal entries are not always repeated. Results filed as inconclusive are left out. More than one record can exist for a structure, and the calls need not agree. Activity calls are given as the source filed them. Calls come from the whole dose curve; as a rule, active = well fitted curve in the direction sought with a large enough effect; inconclusive = small, poorly fitted or top-dose-only effect, or another doubt; inactive = no such curve, though single readings can be large; an effect the other way counts as inactive or inconclusive.
Potency is the fitted concentration of half-maximal effect.

As for `CC(O)C(=O)O` (centres undefined), the Potency entry in assay [1], in assay [2] and in assay [4] was “inactive” in each case. In addition, the activity (max response) in assay [3] is 6.49% (inactive).
For the compound `C/C=C/c1ccc(OC)cc1`, the Potency result in assay [1], in assay [2] and in assay [4] was “inactive” in each case. For the same compound, the activity (max response) in assay [3] is 7.49% (inactive).
On to `c1ccc2[nH]ccc2c1`, for which the Potency result in assay [1], in assay [2] and in assay [4] was “inactive” each time. Besides, the activity (max response) in assay [3] was 10.5% (inactive).
With `C[C@@]1(c2ncncc2F)NC(=O)c2cc(-c3cn[nH]c3)ccc21`, the figures for the Potency in assay [1] and in assay [2] were 16.6 µM (active) and 20.9 µM (active), respectively. For the same compound, the activity (max response) in assay [3] is -10.1% (inactive). The Potency entry in assay [4] is “inactive”.
On the same counts, the results for `Nc1ccc(C(=O)NCC(=O)O)cc1` are “inactive”, “inactive”, -9.96% (inactive) and “inactive”.
As to `CO[C@H]1/C=C\C=C(\C)C(=O)NC2=CC(=O)C(NCCN(C)C)=C(C[C@@H](C)C[C@H](OC)[C@H](O)[C@@H](C)/C=C(/C)[C@@H]1OC(N)=O)C2=O`, the Potency in assay [1] was 0.0332 µM (active); in assay [2] it was 0.0833 µM (active); in assay [3], 0.282 µM (active); in assay [4], 2 µM (active).
As for `O=C(CCc1ccc(O)cc1)c1c(O)cc(O)cc1O[C@@H]1O[C@H](CO)[C@@H](O)[C@H](O)[C@H]1O`, the Potency result in assay [1], in assay [2] and in assay [4] was “inactive” throughout. In addition, the activity (max response) in assay [3] is 0.618% (inactive).
Consider `CC(=O)Oc1cccc(O)c1`, for which the Potency result in assay [1], in assay [2] and in assay [4] was “inactive” throughout. For the same compound, the activity (max response) in assay [3] is 7.39% (inactive).
Take `Cc1ccc(-c2ncc(Cl)cc2-c2ccc(S(C)(=O)=O)cc2)cn1`: the Potency result in assay [1], in assay [2] and in assay [4] was “inactive” in each case. Further, the activity (max response) in assay [3] was 3.04% (inactive) and -7.76% (inactive).
As to `C/C=C/C/C=C/CCC(=O)[C@H]1O[C@H]1C(N)=O`, the Potency in assay [1] was 8.33 µM (active); in assay [2] it was 6.61 µM (active); in assay [3], 25.1 µM (active); in assay [4], 20 µM (active).
As to `O=C(O)Cn1cnnn1`, the Potency result in assay [1], in assay [2] and in assay [4] was “inactive” throughout. Besides, the activity (max response) in assay [3] is 12.6% (inactive).
As to `O=C(O)c1ccccc1O`, the Potency entry in assay [1], in assay [2] and in assay [4] was “inactive” in each case. Further, in assay [3], the activity (max response) is 13.2% (inactive).
Consider `O=C(O)/C=C\C(=O)O`, for which the Potency result in assay [1], in assay [2] and in assay [4] was “inactive” each time. The activity (max response) in assay [3] is 6.23% (inactive).
In the case of `Nc1ccc(S(=O)(=O)Nc2ccccn2)cc1`, the Potency entry in assay [1], in assay [2] and in assay [4] was “inactive” throughout. Also, the activity (max response) in assay [3] is 6.67% (inactive).
With `Cc1ccc(C(C)OC(=O)C2(C)CCC(C(=O)O)C2(C)C)cc1` (centres undefined), the Potency result in assay [1], in assay [2] and in assay [4] was “inactive” in each case. For the same compound, the activity (max response) in assay [3] was 8.64% (inactive).
Turning to `CN(C)CCCOc1nn(Cc2ccccc2)c2ccccc12`, in assay [1], the Potency result is “inactive”. Also, the Potency entry in assay [2] was “inactive and 13 µM (active)”; in assay [3], 11.6 µM (active); in assay [4] it was 14.6 µM (active).
For the compound `Cc1[nH]cnc1CN1CCN(C(=O)N[C@@H](CC(C)C)C(=O)O)[C@@H](Cc2ccccc2)C1=O`, the Potency entry in assay [1], in assay [2] and in assay [4] was “inactive” in each case. Further, the activity (max response) in assay [3] was 6.54% (inactive).
For `CCCCC(CC)CNC(=O)CC(C)OC(=O)CCC(=O)O` (centres undefined), the Potency result in assay [1], in assay [2] and in assay [4] was “inactive” each time. Also, the activity (max response) in assay [3] was -6.84% (inactive).
As for `O=C(/C=C/c1ccc(CN(CCO)CCc2c[nH]c3ccccc23)cc1)NO`, the Potency in assay [1] is 0.0742 µM (active); in assay [2] it was 0.059 µM (active); in assay [3], 0.708 µM (active); in assay [4], 0.562 µM (active).
As to `C[C@@H]1C[C@H]2[C@@H]3C[C@H](F)C4=CC(=O)C=C[C@]4(C)[C@@]3(F)[C@@H](O)C[C@]2(C)[C@@]1(O)C(=O)CO`, the results for the Potency in assay [1] and in assay [2] were 0.335 µM (active) and 2.11 µM (active), respectively. Moreover, in assay [3], the activity (max response) is -1.7% (inactive). The Potency result in assay [4] is “inactive”.
For `C[C@]12C[C@H](O)[C@H]3[C@@H](CCC4=CC(=O)CC[C@@]43C)[C@@H]1CC[C@@H]2C(=O)CO` the same measures were “inactive”, “inactive”, 4.71% (inactive) and “inactive”.
For `CO[C@@H](C)Cn1c(=O)n(C)c2cnc3ccc(-c4cncc(C(C)(C)O)c4)cc3c21`, the Potency is 0.082 µM (active) in assay [1], 0.332 µM (active) in assay [2], 3.55 µM (active) in assay [3] and 0.891 µM (active) in assay [4].
Turning to `CC(=O)Nc1ccc(C(=O)Nc2ccccc2N)cc1`, the Potency is 5.63 µM (active) and 4.68 µM (active) in assay [1]; 3.55 µM (active) and 3.72 µM (active) in assay [2]; 11.2 µM (active) in assay [3]; 6.31 µM (active) in assay [4].
In the case of `COCCOC(=O)N1CCN(S(=O)(=O)c2cc(F)c(Oc3ccc(Cl)cc3)c(F)c2)C(C(=O)NO)C1` (centres undefined), the Potency in assay [1] is 5.9 µM (active); in assay [2], 5.9 µM (active); in assay [3] it was 5.01 µM (active); in assay [4] it was 2.82 µM (active).
With `NC[C@@](O)(c1ccc(Cl)cc1)c1ccc(-c2cn[nH]c2)cc1`, the Potency in assay [1] was 2.06 µM (active) and 3.32 µM (active); in assay [2], 3.26 µM (active) and 6.61 µM (active); in assay [3] it was 12.6 µM (active); in assay [4] it was 10 µM (active).
In the case of `COc1ccc(-c2c(C)nn3c(NCCN4CCOCC4)cc(C)nc23)cc1OC`, the Potency in assay [1] is 8.33 µM (active); in assay [2], 9.2 µM (active). Moreover, the activity (max response) in assay [3] was 10.9% (inactive). The Potency entry in assay [4] was “inactive”.
